# According to PubChem BioAssay AID1347404 (Pan Lab, Icahn School of Medicine at Mount Sinai, 2020):
# The whole screen tested about 140,000 compounds, of which about 860 (0.61%) were called active. This excerpt belongs to a sample that is enriched for actives. Values without a mark were called inactive. Rule as the data show it: active = inhibition above about 25%; inactive = the rest.
# Target: E3 ubiquitin-protein ligase RBX1 (Homo sapiens) + Cullin-1 (Homo sapiens) (UniProt P62877+Q13616)
# Experiment: inhibitors of human ROC1-CUL1 ubiquitin ligase activity (AID 1347404)
# Settings: in vitro K48 di-Ub FRET, acceptor:donor ratio, 45 min; at 10 µM; stronger effect = higher value
# Chain of E3 ubiquitin-protein ligase RBX1 (Homo sapiens) + Cullin-1 (Homo sapiens) (P62877 whole entry, looked up): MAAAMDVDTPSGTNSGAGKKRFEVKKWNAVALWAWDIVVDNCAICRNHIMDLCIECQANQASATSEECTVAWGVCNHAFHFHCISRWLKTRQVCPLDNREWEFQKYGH
# Chain of E3 ubiquitin-protein ligase RBX1 (Homo sapiens) + Cullin-1 (Homo sapiens) (Q13616 whole entry, looked up): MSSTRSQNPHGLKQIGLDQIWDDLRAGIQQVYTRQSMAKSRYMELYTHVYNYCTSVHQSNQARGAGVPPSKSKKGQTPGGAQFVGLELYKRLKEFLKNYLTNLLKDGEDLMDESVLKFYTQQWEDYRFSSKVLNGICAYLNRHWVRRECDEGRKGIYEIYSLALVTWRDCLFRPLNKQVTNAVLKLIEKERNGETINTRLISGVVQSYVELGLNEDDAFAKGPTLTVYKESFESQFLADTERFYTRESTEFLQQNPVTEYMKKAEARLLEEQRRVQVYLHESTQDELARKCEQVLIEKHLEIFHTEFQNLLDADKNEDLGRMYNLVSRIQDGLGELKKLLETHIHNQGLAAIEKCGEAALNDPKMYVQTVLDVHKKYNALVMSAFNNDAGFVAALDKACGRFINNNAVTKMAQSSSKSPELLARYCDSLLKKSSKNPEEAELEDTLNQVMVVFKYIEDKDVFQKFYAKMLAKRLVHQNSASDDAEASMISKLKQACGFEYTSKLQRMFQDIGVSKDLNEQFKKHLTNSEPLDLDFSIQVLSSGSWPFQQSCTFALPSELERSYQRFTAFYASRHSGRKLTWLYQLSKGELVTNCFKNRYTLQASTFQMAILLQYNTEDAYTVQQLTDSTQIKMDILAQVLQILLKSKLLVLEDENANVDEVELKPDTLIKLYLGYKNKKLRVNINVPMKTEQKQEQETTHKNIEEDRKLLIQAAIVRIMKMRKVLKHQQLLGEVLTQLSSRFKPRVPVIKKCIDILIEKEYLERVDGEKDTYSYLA
row,Compound,inhibition
1,Clc1ccccc1CSc1nncn2c1cc1occc12,6.61%
2,O=C(OCc1ccccc1)c1cncc(Br)c1,-7.74%
3,CCCCCCCCCCCCOc1c(OC)cc(C(=O)O)cc1OC,26.5% (active)
4,CN1CCC(N2CCCC2C(=O)Nc2ccc(-c3cccc(F)c3)cc2)CC1 (stereo not given),-3.33%
5,CCOC(=O)CNc1nc2ccccc2n2c(C)nnc12,-3.19%
6,N#Cc1c(-c2ccccc2)c(-c2ccccc2)n[nH]c1=O,49.7% (active)
7,COc1cccc(C(=O)NC2(C(F)(F)F)C(=O)N=C3C2C(=O)NC(=O)N3c2ccc(C)cc2)c1 (stereo not given),-7.22%
8,COc1cc(C(=O)N/N=C(/C)c2cccnc2)cc(OC)c1OC,-15.1%
9,Cn1c(=O)c2c(nc(SCC(=O)Nc3ccc(OC(F)(F)F)cc3)n2Cc2cccc(Cl)c2)n(C)c1=O,10%
10,Nc1ccc([N+](=O)[O-])cc1OCc1ccccc1,6.18%
11,COc1ccccc1-c1nc(CN2CCCC2c2n[nH]c(=O)[nH]2)c(C)o1 (stereo not given),-4.69%
12,Cc1cc(Oc2cc(-n3[nH]c(=O)c4ccccc4c3=O)nc(-c3ccccc3)n2)cc(C)c1Cl,7.28%
13,COc1ccc(C(Nc2cc(C)ccn2)c2ccc3cccnc3c2O)c(OC)c1OC (stereo not given),2.02%
14,CN(C)CCOCCOC(c1ccccc1)c1ccccc1C(F)(F)F (stereo not given),0.845%
15,N#Cc1ccc(-c2nc3cc(C#N)c(C#N)cc3nc2-c2ccccc2)cc1C#N,0.0365%
16,Cc1ccc(C2Oc3ccccc3C3CC(c4cccs4)=NN32)o1 (stereo not given),0.171%
17,COc1ccc(F)c(-c2nc(CN(C)Cc3nonc3C)c(C)o2)c1,3.31%
18,CCN(CC)C(=O)CSc1nc2sc3c(c2c(=O)n1C)CCC3,1.01%
19,N#CC1C(=N)OC2=C(C(=O)CCC2)C1c1ccsc1 (stereo not given),6.79%
20,COc1ccc(OC)c(/C=C/C(=O)c2ccc(OC)c(OC)c2)c1,-2.06%
21,O=C(Nc1ccc(S(=O)(=O)O)c2cc(S(=O)(=O)O)cc(O)c12)c1ccccc1,63.3% (active)
22,CCn1c2ccccc2c2cc(NS(=O)(=O)c3ccc(Cl)nc3)ccc21,-11.1%
23,CC1(C)N=C(SCc2ccccc2Cl)c2ccccc2N1,-9.73%

row,Compound,inhibition
1,CCOC(=O)C1=c2s/c(=C/c3ccc(Cl)cc3)c(=O)n2C(=N)C(C(=O)OC)C1c1ccc(Cl)cc1 (stereo not given),-2.16%
2,Cc1nn(-c2ccccc2)c(Cl)c1C1c2c(n[nH]c2-c2ccccc2)OC(=N)C1C#N (stereo not given),-6.2%
3,Cc1ccc(Cl)cc1N1CCN(C(=O)C23CC4CC(CC(C4)C2)C3)CC1,-7.78%
4,CCCCNC(=O)c1nnn(-c2ccccc2)c1C,9.64%
5,CC(C)C1=NN2C(=N)/C(=C/c3cccc(OCc4ccc(F)cc4)c3)C(=O)N=C2S1,-4.78%
6,CCCN1C(=O)/C(=C\c2cn(CC(=O)O)c3ccccc23)C(=O)N(c2ccccc2)C1=S,48.9% (active)
7,O=C(NC(=S)N1CCCC1)c1ccc(Br)o1,4.57%
8,O=C(CSc1nc2scc(-c3ccccc3)c2c(=O)n1-c1ccccc1)c1ccccc1F,8.07%
9,COCCNC(=O)C1CCN(c2nc(C)c3cc(C)c(C)cc3n2)CC1,-4.41%
10,CCC(C1=NN2C(=N)/C(=C\c3ccc(OC(=O)c4ccco4)cc3)C(=O)N=C2S1)c1ccccc1 (stereo not given),-6.1%
11,Cc1ccccc1CS(=O)(=O)N1CCC(Cc2ccccc2)CC1,8.78%
12,Cc1ccc(N=C2S/C(=C\c3cc(Cl)ccc3O)C(=O)N2C)cc1C,-0.425%
13,COc1ccc(C(=O)CC=Nc2ccc(Oc3ccccc3Cl)cc2)cc1OC,11.3%
14,CCOC(=O)C1C(C)=NC(=O)NC1c1cn(-c2ccccc2)nc1-c1ccc(Cl)cc1 (stereo not given),-6.88%
15,O=C(c1ccc2c(c1)C1C=CCC1C(c1ccccc1)N2)N1CCOCC1 (stereo not given),-11.2%
16,Cc1noc(C)c1C(=O)Nc1ccc(C(F)(F)F)cc1,1.67%
17,CCOC(=O)c1cnc2c(C)cc(Cl)cc2c1N1CCN(Cc2ccccc2)CC1,-3.19%
18,CC1=Nc2nnnn2C(c2ccc(Br)cc2)C1C(=O)Nc1ccccc1 (stereo not given),0.6%
19,O=C(O)c1ccc2c(c1)[C@@H]1C=CC[C@@H]1[C@H](c1ccc3c4c(cccc14)CC3)N2,99.3% (active)
20,Cc1ccc(N2C(=O)c3ccccc3NC2c2ccc(OCc3ccccc3)cc2)cc1 (stereo not given),8.59%
21,Cc1ccc(OC(=O)c2ccc(Br)cc2Br)c(C)c1,5.25%
22,CN(C)/C=C/c1c(C#N)c(=O)oc2ccccc12,9.69%
